Screening data from PubChem BioAssay.
MITF primary: human MITF inhibition, primary screen; AlphaScreen MITF homodimerization, bead proximity signal; inhibition, % at 2.6 µM; actives 0.91% (n = 650,000); in the data active = inhibition above about 50%;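 also: 0% = vehicle wells with protein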
GPR151 ag: human GPR151 activation; AID 1508602; PathHunter beta-arrestin GPR151 cells, luminescence; Q8TDV0; actives 1% (n = 650,000); activation, % at 11.2 µM; in the data active = activation above about 4.9%;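 also: 0% = median of compound wells and 100% = cells with positive control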
TEAD-YAP inh: TEAD-YAP interaction inhibition; HEK-TIYL cells, TEAD-Gal4/YAP UAS-luciferase luminescence; inhibition, % at 9.12 µM; actives 1.4% (n = 640,000); AID 1259422; in the data active = inhibition above about 32%;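 also: 0% = median of test compound wells and 100% = reference inhibitor wells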
FBW7 act: activators of human E3 ligase FBW7 | Q969H0 | AlphaScreen FBW7–phospho-cyclin E peptide binding, activator screen | normalized activity (activation), % at 26.1 µM | actives 0.13% (n = 650,000) | AID 1259310; in the data active = normalized activity above about 1.9%;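 also: purified mutant Fbw7 with reduced substrate affinity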
Active calls of the source: *; ! = a repeat was not active. Only some compounds are listed: those with a hit (about 3.4% of all), similar ones and a draw of the others.

SMILES	MITF primary	GPR151 ag	TEAD-YAP inh	FBW7 act
CC(=O)c1cccc(-c2nc(NCCN(C(C)C)C(C)C)c3ncn(-c4ccsc4)c3n2)c1	3	-1	49*	0
CCN1C(=O)c2ccc(-c3ccc(/C=C4/C(=O)N(c5ccc(C(=O)O)cc5)N=C4C)o3)cc2C1=O	-2	2	-7	0
CCOC(=O)/C=C1/Nc2ccccc2C(c2ccccc2)(c2ccccc2)N1	3	0	13	0
CC1=C(C(=O)OCCc2ccccc2)C(c2cccc(C(F)(F)F)c2)NC(=O)N1C (stereo not drawn)	3	-1	2	0
COc1cccc(-c2cnc3ccc(NCC4CC4)nn23)c1	-11	0	47*	0
Nc1cccc(-c2cc(NCc3cccc(C(F)(F)F)c3)nc(N)n2)c1	-11	1	44*	0
CC(=O)NCC(=O)OCC(=O)Nc1ccccc1[N+](=O)[O-]	-6	0	7	0
COc1cccc(CN2CCN(C(=O)c3ccc(F)cc3)CC2)c1OC	32	3	4	0
Cc1cc(C2=NNC(=NCc3ccccc3)SC2)c(C)n1C	7	-1	1	1
COc1ccccc1NC(=O)Cn1c(-c2nonc2N)nc2ccccc21	1	0	65*	0
CCCOc1ccc(C(=O)NN)cc1OC	15	-2	47*	1
O=C(CSc1nnnn1-c1ccc(F)cc1)NCCc1ccccc1	20	-1	7	0
CS(=O)(=O)N1CCN(Cc2ccco2)CC1	31	-1	-1	0
CCOC(=O)C1(C(F)(F)F)N=C(c2ccco2)OC(N(CC)CC)=N1 (stereo not drawn)	15	0	4	0
O=C1OC(/C=C/c2ccc([N+](=O)[O-])cc2)=NC/1=C/c1ccc(Br)cc1	5	1	-1	0
O=C(CCc1nnc(-c2ccccc2)o1)NCc1nc2ccccc2s1	-1	-1	-4	0
COc1ccc(-n2c(SCC(=O)NCc3cccs3)nnc2-c2cccnc2)cc1	5	0	2	0
COc1cccc(C(=O)Nc2nc(-c3c(C)cc(C)cc3C)cs2)c1	9	0	-1	0
COc1ccc(C(=O)[C@@H]2[C@@H](c3cccs3)C(C#N)(C#N)[C@H]3C=Cc4ccccc4N23)cc1	9	1	55*	0
CCOC(=O)C1CCN(Cc2cccc(OC)c2OC)CC1	-17	0	1	0
O=C(CCc1ccccc1)NC(c1ccc2c(c1)OCO2)c1ccc2cccnc2c1O (stereo not drawn)	16	-1	83*	-1
CCN(CC)CCCn1c(-c2ccc(Br)cc2)cn2c3ccccc3nc12	20	2	-3	2.2*
CCC(=O)Nc1ccc2oc(-c3cccc(C)c3)nc2c1	8	-6	82*	0
Cc1nc2sccn2c1CN1CCN(CCc2ccccc2)C(CCO)C1 (stereo not drawn)	19	-2	-5	0
c1ccc(-c2csc3ncnc(NCc4ccccn4)c23)cc1	-2	0	13	0
SMILES	MITF primary	GPR151 ag	TEAD-YAP inh	FBW7 act
NS(=O)(=O)c1ccc(CCNc2ncnc3sc(-c4ccccc4)cc23)cc1	1	-2	42*	0
COC(=O)CCCNc1ncnc2scc(-c3ccccc3)c12	-2	-1	35*	0
CNC(=O)c1ccccc1Nc1cc(Nc2ccc(OC3CCN(C)CC3)cc2OC)ncc1C(F)(F)F	14	0	74*	0
Oc1ccc(-c2cnc3c(N4CCOCC4)nccn23)cc1	45	-1	79*	0
CCOC(=O)c1ccccc1NC(=O)CSc1n[nH]c(N)n1	1	0	7	0
Fc1ccccc1Nc1nc(NCc2ccco2)c2ccccc2n1	-1	1	-13	0
CCCNC(=O)C/C(C)=N/NC(=O)c1ccc(OC)c(OC)c1	-11	-1	34*	0
CC(=O)N1C(=S)NC(=O)/C1=C/c1cc2cc(C)ccc2nc1N1CCOCC1	-1	1	38*	0
CCCNc1nc(NCCCN2CCCC2=O)nc2c1ncn2-c1ccsc1	8	-1	48*	0
Cc1cc(Br)cc2c1=NC(=O)C=2c1sc(=S)[nH]c1O	-10	0	3	0
c1ccc(OCCNc2nc(Nc3ccccn3)nc3c2ncn3-c2ccsc2)cc1	3	0	11	0
COC(=O)CN1C(=S)N(C)C(=O)/C1=C/c1cc(OC)c(O)c(OC)c1	27	2	46*	0
Cc1c(CNCc2ccc3c(c2)OCO3)c(C(=O)O)c(C)n1Cc1ccccc1F	8	0	0	0
CC1(C)CC(=O)C2=C(C1)NC(=S)NC2c1cccc(F)c1 (stereo not drawn)	-1	0	52*	0
O=C(c1ccc[nH]c1=S)N1CCN(c2cccc(Cl)c2)CC1	0	-1	5	0
Cn1c(-c2ccc3c(c2)OCO3)cn2cc(-c3cccc([N+](=O)[O-])c3)nc12	7	-1	98*	0
O=S(=O)(NCc1ccco1)c1ccc2c(c1)C(=NO)c1cc(S(=O)(=O)NCc3ccco3)ccc1-2	19	0	8	0
CN1CCN(c2cc(-c3ccccn3)nc(-c3ccccn3)n2)CC1	112*	2	32	-1
Nc1ccc(-c2nc3ccccc3s2)cc1	-8	-9	51*	0
Cc1cccc(CC(=O)Nc2cnn(-c3cccc(C(=O)N4CCCO4)c3)c2)c1	-12	0	5	0
CCOc1nc(NCc2ccco2)nc(Nc2cccc(C)c2)n1	0	0	-10	0
Cc1ccc(C(=O)/C=C\Nc2ccccc2[N+](=O)[O-])cc1	7	-1	-53	0
COc1cc(OC)c(C(=O)OCc2c(C)noc2C)cc1OC	-2	-1	-2	0
Cc1sc2ncn(CC(=O)N3CCC4(CC3)NC(=O)c3ccccc3O4)c(=O)c2c1C	13	0	-6	0
COc1ccc(CCN2C(=O)CSC2c2ccc(C(C)C)cc2)cc1OC (stereo not drawn)	-3	2	40*	0
SMILES	MITF primary	GPR151 ag	TEAD-YAP inh	FBW7 act
COc1ccc(C(=O)N2CCN(c3ccccc3F)CC2)cc1[N+](=O)[O-]	10	2	4	0
Cc1c2oc3c(C)ccc(C(=O)N[C@@H]4C(=O)N[C@H](C(C)C)C(=O)N5CCC[C@H]5C(=O)N(C)CC(=O)N(C)[C@@H](C(C)C)C(=O)O[C@@H]4C)c3nc-2c(C(=O)N[C@@H]2C(=O)N[C@H](C(C)C)C(=O)N3CCC[C@H]3C(=O)N(C)CC(=O)N(C)[C@@H](C(C)C)C(=O)O[C@@H]2C)c(N)c1=O	5	0	96*	0
COC(=O)c1[nH]c2c(c1C)C(=O)CC(c1cc(OC)ccc1OC)C2 (stereo not drawn)	-5	0	46*	0
O=c1cc(-c2ccccc2)oc2cc(O)ccc12	-6	-2	51*!	0
CC1C/C(=C/c2ccccn2)C(=O)/C(=C/c2ccccn2)C1 (stereo not drawn)	1	1	80*	0
CCc1c(C(=O)c2ccc(C)cc2)n2c(C)csc2[n+]1-c1ccccc1	2	2	40*	0
C/C(=N\N=C1/NC(=O)C(CC(=O)O)S1)c1ccc(O)cc1 (stereo not drawn)	14	0	-4	0
Cc1ccc(NC(=O)CNCc2cccs2)c(Br)c1	10	2	-31	3.8*
Cc1c(C(=O)OCC2CCCO2)[nH]c2c1C(=O)CC(c1ccc(F)cc1)C2 (stereo not drawn)	-4	2	9	0
